According to PubChem BioAssay (Tox21):
Inconclusive results are not listed. The source made the active and inactive calls. Unless noted, calls follow the shape of the dose curve; as a rule, active = well fitted curve in the direction sought with a large enough effect in the repeat runs; inconclusive = weak or mixed curves; inactive = no such curve, though single readings can be large; an effect the other way counts as inactive or inconclusive.

What was measured:
[1] = qHTS assay to identify aromatase inhibitors - cell viability counter screen (AID 743084);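 also: cells stimulated with testosterone during compound exposure; nearly all actives have a fitted effect of over 55% in size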; also: potency is read from the fitted curve at half-maximal effect
[2] = biological target: Aryl hydrocarbon receptor (Homo sapiens) (UniProt P35869); assay: qHTS assay to identify small molecule that activate the aryl hydrocarbon receptor (AhR) signaling pathway (AID 743085); also: nearly all actives have a fitted effect of over 15% in size; also: potency is read from the fitted curve at half-maximal effect;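 as to activation: HG2L7.5c1 human HepG2 liver cells with stably integrated DRE-driven firefly reporter; series mostly up to about 70 µM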
In short: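 Luminescence read-out: ONE-Glo reagent, 30 min at room temperature, in HG2L7.5c1 HepG2 reporter cells treated 24 h at 37C. Viability was measured beforehand by CellTiter-Fluor fluorescence after 30 min at 37C.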

[3] = qHTS assay to identify small molecule that activate the aryl hydrocarbon receptor (AhR) signaling pathway - cell viability counter screen (AID 743086); also: nearly all actives have a fitted effect of over 45% in size; also: potency is read from the fitted curve at half-maximal effect;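 as to viability change, negative = cytotoxic: HepG2 liver cells carrying the AhR DRE luciferase reporter; series mostly up to about 70 µM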
In short: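 HepG2-AhR-luc (HG2L7.5c1) cells, 4000/well, were preincubated 5 h at 37C, exposed to compound in qHTS format for 24 hr at 37C, then given CellTiter-Fluor for 30 min; viability was read as fluorescence in the reporter wells.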

[4] = biological target: Peroxisome proliferator-activated receptor gamma (Homo sapiens) (UniProt P37231); assay: qHTS assay to identify small molecule agonists of the peroxisome proliferator-activated receptor gamma (PPARg) signaling pathway (AID 743094; active = well fitted activation curve with a large enough effect in the signal ratio in the repeat runs, not every such curve was filed as active; the % refers to the signal ratio)
In short: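 Compounds dissolved in DMSO were added to PPARg UAS-bla HEK293H cells for 17 h at 37C, and reporter expression was quantified by fluorescence intensity after 1 h with LiveBLAzer B/G FRET substrate.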

[5] = biological target: Peroxisome proliferator-activated receptor gamma (Homo sapiens) (UniProt P37231); assay: qHTS assay to identify small molecule antagonists of the peroxisome proliferator-activated receptor gamma (PPARg) signaling pathway (AID 743191; calls by dose curve; also: series mostly up to about 63 µM; nearly all actives have a fitted effect of over 30% in size)
In short: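 GeneBLAzer PPARg UAS-bla HEK293H cells carrying a UAS-driven beta-lactamase reporter were plated at 3000 cells/well, preincubated 5 h at 37C, then given compound for 17 h at 37C; LiveBLAzer B/G FRET substrate was read after 1 h at room temperature.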

[6] = qHTS assay to identify small molecule antagonists of the peroxisome proliferator-activated receptor gamma (PPARg) signaling pathway - cell viability counter screen (AID 743194); also: nearly all actives have a fitted effect of over 55% in size
In short: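 PPARg-UAS-bla HEK293H cells were plated, rested 5 h at 37 C, then treated with compounds plus rosiglitazone (50 nM final) for 17 h at 37 C; viability was then read by CellTiter-Glo luminescence after 30 min at room temperature.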

[7] = qHTS assay for small molecule agonists of the antioxidant response element (ARE) signaling pathway (AID 743202; active = well fitted activation curve with a large enough effect in the signal ratio in the repeat runs, not every such curve was filed as active; the % refers to the signal ratio)
In short: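 Compounds delivered in DMSO to ARE-bla HepG2 cells (2,000 cells/well, pre-incubated 5 h) and left 16 h at 37 C. LiveBLAzer B/G FRET substrate then added for 2 h at RT before fluorescence reading.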

[8] = qHTS assay for small molecule agonists of the antioxidant response element (ARE) signaling pathway - cell viability counter screen (AID 743203; calls by dose curve; also: nearly all actives have a fitted effect of over 55% in size)
In short: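 Following 16 hrs of compound treatment at 37C, HepG2 cells with an ARE-controlled beta-lactamase gene were lysed with CellTiter-Glo. Luminescence was read after 30 min at room temperature.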

[9] = qHTS assay for small molecule activators of the heat shock response signaling pathway - cell viability counter screen (AID 743209); also: nearly all actives have a fitted effect of over 50% in size
In short: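 Readout: CellTiter-Glo luminescence, 30 min at room temperature. System: HSE-bla HeLa cells, 1500/well, plated overnight. Treatment: compounds in DMSO, 5 h at 37 C.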

[10] = qHTS assay for small molecule activators of the heat shock response signaling pathway (AID 743210; active = well fitted activation curve with a large enough effect in the signal ratio in the repeat runs, with a control signal flat, not every such curve was filed as active; the % refers to the signal ratio;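 also: HeLa cells with beta-lactamase reporter driven by heat shock elements; series mostly up to about 63 µM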)
In short: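 Reporter gene assay: HeLa cells stably bearing an HSE-bla construct, compound treatment 5 h at 37 C, LiveBLAzer substrate 2.5 h at RT, fluorescence intensity.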

[11] = qHTS assay to identify small molecule agonists of the peroxisome proliferator-activated receptor delta (PPARd) signaling pathway - cell viability counter screen (AID 743211); also: nearly all actives have a fitted effect of over 55% in size
In short: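 Read-out: CellTiter-Glo luminescence, 30 min RT, measured in the same wells as the beta-lactamase reporter. Cells: GeneBLAzer PPAR delta UAS-bla HEK293H, 3000 cells/well, compound exposure 17 h at 37C.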

[12] = qHTS assay to identify small molecule antagonists of the peroxisome proliferator-activated receptor delta (PPARd) signaling pathway - cell viability counter screen (AID 743213); also: nearly all actives have a fitted effect of over 50% in size
In short: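 PPARd-bla HEK293H cells were treated with compounds plus agonist L165041 (300 nM final) for 17 h at 37 C. Viability was then read in the same wells by CellTiter-Glo luminescence after 30 min at room temperature.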

[13] = qHTS assay to identify small molecule agonists of the farnesoid-X-receptor (FXR) signaling pathway - cell viability counter screen (AID 743218); also: nearly all actives have a fitted effect of over 45% in size
In short: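 Parallel cytotoxicity test: compound-treated (16 h, 37 C) HEK 293T FXR-bla reporter cells were lysed with CellTiter-Glo and luminescence recorded.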

[14] = qHTS assay to identify small molecule antagonists of the farnesoid-X-receptor (FXR) signaling pathway - cell viability counter screen (AID 743221; active = well fitted cell-killing curve with a large enough effect in the repeat runs, not every such curve was filed as active; also: nearly all actives have a fitted effect of over 50% in size)
In short: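 HEK 293T FXR-bla cells, 5 h pre-incubation; compound + CDCA 50 uM final, 16 h, 37 C; beta-lactamase FRET read first, then CellTiter-Glo luminescence, 30 min RT.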

[15] = biological target: Vitamin D3 receptor (Homo sapiens) (UniProt P11473); assay: qHTS assay to identify small molecule antagonists of the vitamin D receptor (VDR) signaling pathway (AID 743223; active = well fitted inhibition curve with a large enough effect in the signal ratio in the repeat runs, not every such curve was filed as active; the % refers to the signal ratio)
In short: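 Beta-lactamase reporter read-out: FRET substrate fluorescence after 2 h at room temperature, following 16 h exposure of VDR-bla cells to test compound plus 3 nM (final) 1alpha,25-dihydroxyvitamin D3 agonist at 37C.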

[16] = biological target: Peroxisome proliferator-activated receptor delta (Homo sapiens) (UniProt Q03181); assay: qHTS assay to identify small molecule agonists of the peroxisome proliferator-activated receptor delta (PPARd) signaling pathway (AID 743212; calls by dose curve)
In short: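 A PPARd-bla HEK293H line with beta-lactamase under an Upstream Activator Sequence is treated with compounds at 37 C. Substrate loading for 2 h at room temperature precedes the fluorescence measurement.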

[17] = biological target: Peroxisome proliferator-activated receptor delta (Homo sapiens) (UniProt Q03181); assay: qHTS assay to identify small molecule antagonists of the peroxisome proliferator-activated receptor delta (PPARd) signaling pathway (AID 743215; active = well fitted inhibition curve with a large enough effect in the signal ratio in the repeat runs, not every such curve was filed as active; the % refers to the signal ratio;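 also: cells stimulated with agonist L165041 at 300 nM final during compound exposure; series mostly up to about 62 µM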)
In short: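 HEK293H UAS-bla, PPARd; agonist L165041 300 nM final with cpd in DMSO; 37 C 17 h; FRET substrate, RT 2 h; fluorescence intensity.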

[18] = biological target: Bile acid receptor (Homo sapiens) (UniProt Q96RI1); assay: qHTS assay to identify small molecule antagonists of the farnesoid-X-receptor (FXR) signaling pathway (AID 743217; active = well fitted inhibition curve with a large enough effect in the signal ratio in the repeat runs, not every such curve was filed as active; the % refers to the signal ratio)
In short: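 GeneBLAzer FXR-UAS-bla HEK 293T, CDCA-stimulated (50 uM final). Compound treatment 16 h, 37 °C. Detection: beta-lactamase cleavage of B/G FRET substrate, fluorescence.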

[19] = biological target: Bile acid receptor (Homo sapiens) (UniProt Q96RI1); assay: qHTS assay to identify small molecule agonists of the farnesoid-X-receptor (FXR) signaling pathway (AID 743220; active = well fitted activation curve with a large enough effect in the signal ratio in the repeat runs, not every such curve was filed as active; the % refers to the signal ratio)
In short: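 Beta-lactamase reporter under UAS control in GeneBLAzer FXR HEK 293T cells (5000/well) measured with LiveBLAzer FRET substrate after 2 h at room temperature. Compound exposure lasted 16 h at 37C.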

[20] = biological target: Vitamin D3 receptor (Homo sapiens) (UniProt P11473); assay: qHTS assay to identify small molecule agonists of the vitamin D receptor (VDR) signaling pathway (AID 743222; calls by dose curve)
In short: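 In VDR-bla cells, compound-induced beta-lactamase expression is quantified by FRET substrate fluorescence. Treatment lasts 16 h at 37C; substrate develops 2 h at room temperature.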
% is scaled to controls: 0 for no effect and ±100 for the full control effect.

Sequence of Aryl hydrocarbon receptor (Homo sapiens) (P35869 whole entry, looked up): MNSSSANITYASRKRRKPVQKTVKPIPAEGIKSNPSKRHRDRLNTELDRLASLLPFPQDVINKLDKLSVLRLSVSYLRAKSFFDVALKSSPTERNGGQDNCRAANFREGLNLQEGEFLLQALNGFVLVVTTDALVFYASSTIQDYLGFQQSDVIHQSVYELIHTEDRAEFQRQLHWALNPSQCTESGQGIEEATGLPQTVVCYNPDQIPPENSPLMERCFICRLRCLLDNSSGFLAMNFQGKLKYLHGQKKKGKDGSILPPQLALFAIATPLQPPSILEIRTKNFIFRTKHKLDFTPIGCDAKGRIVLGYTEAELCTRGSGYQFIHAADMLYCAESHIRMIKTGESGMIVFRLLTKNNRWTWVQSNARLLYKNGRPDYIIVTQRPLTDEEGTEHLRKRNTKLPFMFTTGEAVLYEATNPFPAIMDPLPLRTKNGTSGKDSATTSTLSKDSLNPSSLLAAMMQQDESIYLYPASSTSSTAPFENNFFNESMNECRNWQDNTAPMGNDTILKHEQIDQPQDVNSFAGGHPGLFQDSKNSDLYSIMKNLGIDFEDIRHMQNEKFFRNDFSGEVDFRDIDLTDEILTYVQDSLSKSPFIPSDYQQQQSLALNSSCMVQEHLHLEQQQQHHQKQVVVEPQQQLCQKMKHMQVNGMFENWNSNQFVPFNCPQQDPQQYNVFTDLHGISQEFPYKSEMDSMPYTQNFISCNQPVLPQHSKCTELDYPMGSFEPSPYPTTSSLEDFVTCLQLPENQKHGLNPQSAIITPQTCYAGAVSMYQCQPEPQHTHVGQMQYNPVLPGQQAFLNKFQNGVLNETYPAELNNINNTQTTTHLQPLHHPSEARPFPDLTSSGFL
Sequence of Bile acid receptor (Homo sapiens) (Q96RI1 whole entry, looked up): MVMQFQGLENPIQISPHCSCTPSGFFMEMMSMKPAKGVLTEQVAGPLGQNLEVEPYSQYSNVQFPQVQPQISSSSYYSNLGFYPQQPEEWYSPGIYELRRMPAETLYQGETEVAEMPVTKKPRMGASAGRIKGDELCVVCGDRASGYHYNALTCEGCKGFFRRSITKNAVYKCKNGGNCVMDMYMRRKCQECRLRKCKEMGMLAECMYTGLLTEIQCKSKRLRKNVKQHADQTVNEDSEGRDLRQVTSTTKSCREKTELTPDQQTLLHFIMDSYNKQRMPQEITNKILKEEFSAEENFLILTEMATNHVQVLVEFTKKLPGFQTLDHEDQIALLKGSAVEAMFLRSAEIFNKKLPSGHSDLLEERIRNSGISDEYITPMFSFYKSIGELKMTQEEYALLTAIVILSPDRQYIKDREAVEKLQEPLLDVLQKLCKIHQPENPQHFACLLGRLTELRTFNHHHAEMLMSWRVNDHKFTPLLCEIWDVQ
Sequence of Vitamin D3 receptor (Homo sapiens) (P11473 whole entry, looked up): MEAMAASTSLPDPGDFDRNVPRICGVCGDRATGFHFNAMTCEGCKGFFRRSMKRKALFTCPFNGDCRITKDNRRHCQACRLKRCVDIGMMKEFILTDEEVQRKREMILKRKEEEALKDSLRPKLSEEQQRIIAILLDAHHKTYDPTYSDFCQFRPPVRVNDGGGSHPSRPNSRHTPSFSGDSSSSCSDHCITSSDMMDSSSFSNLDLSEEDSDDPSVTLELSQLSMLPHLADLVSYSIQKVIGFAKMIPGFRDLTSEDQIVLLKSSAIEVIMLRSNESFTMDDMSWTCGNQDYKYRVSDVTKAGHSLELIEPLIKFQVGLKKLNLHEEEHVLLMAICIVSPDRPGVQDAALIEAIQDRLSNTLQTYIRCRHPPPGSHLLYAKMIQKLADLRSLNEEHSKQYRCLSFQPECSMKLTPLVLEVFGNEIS
Sequence of Peroxisome proliferator-activated receptor gamma (Homo sapiens) (P37231 whole entry, looked up): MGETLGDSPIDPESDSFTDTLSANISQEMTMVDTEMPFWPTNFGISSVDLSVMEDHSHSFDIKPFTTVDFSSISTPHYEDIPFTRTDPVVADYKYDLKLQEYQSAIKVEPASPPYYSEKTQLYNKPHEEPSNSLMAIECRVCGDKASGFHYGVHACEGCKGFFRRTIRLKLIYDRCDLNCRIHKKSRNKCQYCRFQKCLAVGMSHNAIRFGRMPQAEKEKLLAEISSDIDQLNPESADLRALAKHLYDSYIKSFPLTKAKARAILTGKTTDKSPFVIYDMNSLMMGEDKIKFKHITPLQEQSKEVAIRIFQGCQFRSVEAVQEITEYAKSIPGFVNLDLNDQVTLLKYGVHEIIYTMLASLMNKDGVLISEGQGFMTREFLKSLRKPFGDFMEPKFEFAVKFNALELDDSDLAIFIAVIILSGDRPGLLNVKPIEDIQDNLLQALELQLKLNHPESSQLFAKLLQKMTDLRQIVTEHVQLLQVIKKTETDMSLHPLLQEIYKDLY
Sequence of Peroxisome proliferator-activated receptor delta (Homo sapiens) (Q03181 whole entry, looked up): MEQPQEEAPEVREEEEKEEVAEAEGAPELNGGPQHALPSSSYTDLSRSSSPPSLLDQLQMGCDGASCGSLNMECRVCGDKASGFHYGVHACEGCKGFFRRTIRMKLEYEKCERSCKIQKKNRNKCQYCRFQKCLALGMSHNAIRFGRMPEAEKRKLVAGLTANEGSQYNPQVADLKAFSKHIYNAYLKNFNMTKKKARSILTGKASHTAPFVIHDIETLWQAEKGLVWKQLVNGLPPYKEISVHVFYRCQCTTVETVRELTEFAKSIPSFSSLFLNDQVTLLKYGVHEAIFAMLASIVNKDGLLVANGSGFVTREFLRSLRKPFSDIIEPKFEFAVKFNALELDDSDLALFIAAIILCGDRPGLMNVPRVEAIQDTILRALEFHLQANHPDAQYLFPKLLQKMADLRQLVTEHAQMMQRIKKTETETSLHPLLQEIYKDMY

OC1OC[C@@H](O)[C@H](O)[C@H]1O (stereo partly drawn)
inactive: Potency [1] | Potency [2] | Potency [3] | outcome [4] | outcome [5] | Potency [6] | Potency [7] | outcome [8] | outcome [9] | outcome [10] | Potency [11] | Potency [12] | outcome [13] | Potency [14]

NC(=O)c1ncn([C@@H]2O[C@H](CO)[C@@H](O)[C@H]2O)c1N
inactive: Potency [1] | Potency [2] | Potency [3] | outcome [4] | outcome [5] | Potency [6] | Potency [7] | outcome [8] | outcome [9] | outcome [10] | Potency [11] | Potency [12] | Potency [14] | outcome [15]

COC(=O)C1=C(C)NC(C)=C(C(=O)OCC(C)=O)C1c1ccccc1[N+](=O)[O-] (stereo not drawn)
inactive: outcome [4] | outcome [5] | Potency [6] | Potency [7] | outcome [8] | outcome [9] | outcome [10] | Potency [11] | outcome [16] | Potency [12] | outcome [17] | outcome [18] | outcome [13] | outcome [19] | Potency [14] | outcome [15]
active: Potency [1] 26.6 µM | Potency [2] 8.41 µM | Potency [3] 29.8 µM

NCC[C@H](O)C(=O)N[C@@H]1C[C@H](N)[C@@H](O[C@H]2O[C@H](CN)[C@@H](O)[C@H](O)[C@H]2O)[C@H](O)[C@H]1O[C@H]1O[C@H](CO)[C@@H](O)[C@H](N)[C@H]1O
inactive: Potency [1] | Potency [2] | Potency [3] | outcome [4] | ratio activity, negative = inhibition [5] 0.895% [at 0.55 µM] | activity change, negative = cytotoxicity [6] 0.328% [at 0.55 µM] | activation [7] 2.58% [at 0.756 µM] | viability change, negative = cytotoxic [8] -0.425% [at 0.756 µM] | activity change, negative = cytotoxicity [9] -14.9% [at 0.55 µM] | activation [10] 0.848% [at 0.55 µM] | activity change, negative = cytotoxicity [11] 6.61% [at 0.55 µM] | activation [16] 0% [at 0.55 µM] | viability change, negative = cytotoxic [12] -2.06% [at 0.575 µM] | ratio activity, negative = inhibition [17] 4.4% [at 0.575 µM] | activity change, negative = cytotoxicity [14] 9.05% [at 0.55 µM]

OCCN1C[C@H](O)[C@@H](O)[C@H](O)[C@H]1CO
inactive: Potency [1] | Potency [2] | Potency [3] | outcome [4] | outcome [5] | Potency [6] | Potency [7] | outcome [8] | outcome [9] | outcome [10] | Potency [11] | outcome [16] | Potency [12] | outcome [17] | outcome [18] | outcome [13] | outcome [19] | Potency [14]

NC(N)=NS(=O)(=O)c1ccc(N)cc1
inactive: Potency [1] | Potency [2] | Potency [3] | outcome [4] | outcome [5] | Potency [6] | Potency [7] | outcome [8] | outcome [9] | outcome [10] | Potency [11] | outcome [16] | Potency [12] | outcome [17] | outcome [18] | outcome [13] | outcome [19] | Potency [14]

Cc1onc(-c2ccccc2)c1-c1ccc(S(N)(=O)=O)cc1
inactive: Potency [1] | Potency [2] | Potency [3] | outcome [4] | outcome [5] | Potency [6] | Potency [7] | outcome [8] | outcome [10] | Potency [11] | outcome [16] | Potency [12] | outcome [17] | outcome [13] | Potency [14] | outcome [20] | outcome [15]

Cc1ccccc1Br
inactive: Potency [1] | Potency [2] | Potency [3] | outcome [4] | outcome [5] | Potency [6] | Potency [7] | outcome [8] | outcome [9] | outcome [10] | Potency [11] | outcome [16] | Potency [12] | outcome [17] | outcome [18] | outcome [13] | outcome [19] | Potency [14] | outcome [20] | outcome [15]

CC(=O)OC(C)(C)C
inactive: Potency [1] | Potency [2] | Potency [3] | outcome [4] | outcome [5] | Potency [6] | Potency [7] | outcome [8] | outcome [9] | outcome [10] | Potency [11] | outcome [16] | Potency [12] | outcome [17] | Potency [14]

c1ccc2cnncc2c1
inactive: Potency [1] | Potency [2] | Potency [3] | outcome [4] | outcome [5] | Potency [6] | Potency [7] | outcome [8] | outcome [9] | outcome [10] | Potency [11] | outcome [16] | Potency [12] | outcome [17] | Potency [14] | outcome [20]

O=C(O)c1ccccc1S
inactive: Potency [1] | Potency [2] | Potency [3] | outcome [4] | outcome [5] | Potency [6] | outcome [8] | outcome [9] | outcome [10] | Potency [11] | outcome [16] | Potency [12] | outcome [17] | outcome [18] | outcome [13] | outcome [19] | Potency [14] | outcome [20]

CC(C)(O)Cc1ccccc1
inactive: Potency [1] | Potency [2] | Potency [3] | outcome [4] | outcome [5] | Potency [6] | Potency [7] | outcome [8] | outcome [9] | outcome [10] | Potency [11] | outcome [16] | Potency [12] | outcome [17] | Potency [14]

C=C(C)C(=O)NCCC[N+](C)(C)C
inactive: Potency [1] | Potency [2] | Potency [3] | outcome [4] | outcome [5] | Potency [6] | Potency [7] | outcome [8] | outcome [9] | outcome [10] | Potency [11] | outcome [16] | Potency [12] | outcome [17] | outcome [18] | outcome [13] | outcome [19] | Potency [14] | outcome [15]

C1=C\CC/C=C\CC/C=C\CC/1
inactive: Potency [1] | Potency [2] | Potency [3] | outcome [4] | outcome [5] | Potency [6] | Potency [7] | outcome [8] | outcome [9] | outcome [10] | Potency [11] | outcome [16] | Potency [12] | outcome [17] | outcome [18] | outcome [13] | outcome [19] | Potency [14] | outcome [20]

C=CC(=O)N1CCOCC1
inactive: Potency [1] | Potency [2] | Potency [3] | outcome [4] | outcome [5] | Potency [6] | Potency [7] | outcome [8] | outcome [9] | outcome [10] | Potency [11] | outcome [16] | Potency [12] | outcome [17] | outcome [18] | outcome [19] | Potency [14]

C#CC(O)C(CC)CCCC (stereo not drawn)
inactive: Potency [1] | Potency [2] | Potency [3] | outcome [4] | outcome [5] | Potency [6] | Potency [7] | outcome [8] | outcome [9] | outcome [10] | Potency [11] | Potency [12] | outcome [13] | Potency [14]
